The results in this text go back to PubChem BioAssay (NCI).

The panel holds about 83,000 compounds, 20% with a hit somewhere; the sample as a whole holds those more often.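 Growth was measured after 48 h exposure to one concentration of compound in 96-well plates. Values under 10 count as active.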 Values without a mark were called inactive. Calls of active or inactive are those of the source.

Test in all cases: NCI-60 one-dose screen, 48 h (100 = growth as untreated, 0 = no growth, -100 = all killed)
Conditions in all cases: 10 µM unless noted

Experiment [1] has as its system NCI-H23 lung.
Experiment [2] has as its system NCI-H226 lung.
Experiment [3] relates to NCI-H322M lung.
Experiment [4] relates to HOP-62 NSCLC.
For experiment [5], the system named is NCI-H460 lung.
Experiment [6] deals with HOP-92 NSCLC.
The subject of experiment [7] is NCI-H522 lung.
Experiment [8] relates to A549/ATCC NSCLC.
Experiment [9] deals with 786-0 renal.
The test system of experiment [10] is COLO 205 colon.

For the compound `Fc1ccc(CNc2c3ccccc3nc3ccccc23)c(F)c1`, the growth in experiment [1] was 42.8%; in experiment [2] it was 54.8%; in experiment [3], 49.2%; in experiment [4] it was 57.2%; in experiment [5], 20%; in [6] it was -2.61% (active). Moreover, the growth is 42.3% in experiment [7], 40.1% in experiment [8], 47.6% in [9] and 26.8% in experiment [10].
Consider `COc1ccc(C2=Nc3c(N)nc(N)nc3NC(c3cccc(Nc4ccnc5cc(C(F)(F)F)ccc45)c3)C2)cc1` (centres undefined), for which the growth in [1] was 85.8%; in experiment [2], 97.2%; in experiment [3] it was 99.6%; in experiment [4] it was 67.8%; in [5], 59.3%; in experiment [6], 57.3%. Moreover, the growth in experiment [7] was 44.9%; in experiment [8], 63.1%; in experiment [9], 73%; in experiment [10], 57.7%.
As for `N#CSc1c[nH]c2cccc(/C=C/C(=O)/C=C(/C=C/c3cccc4[nH]cc(SC#N)c34)OB(F)F)c12`, the growth in experiment [1] was -45.4% (active); in experiment [2], -75.9% (active); in experiment [3] it was 53.7%; in experiment [4] it was -26.1% (active); in [5], 4.16% (active); in experiment [6], -62.1% (active). Besides, the growth in [7] is -65.2% (active); in [8], -8.65% (active); in experiment [9] it was -51.6% (active); in experiment [10], -60% (active).
As for `N#Cc1c(-c2ccc(Cl)cc2)c(C#N)c2c(C#N)c(N)nn2c1N`, the growth in experiment [1] is 98.1%; in experiment [2], 86.8%; in experiment [3], 81.7%; in experiment [4], 79.5%; in experiment [5], 86.9%; in experiment [6], 61%. Also, the figures for the growth in experiment [7], in experiment [8] and in [9] were 64.8%, 77.4% and 86.6%, respectively.
As for `COc1ccc(Cc2cnc(NC(=O)c3cc(C)oc3C)s2)cc1`, the growth in experiment [1] is 59.5%; in experiment [2], 70.7%; in experiment [3], 51.9%; in experiment [4], 53%; in experiment [5], 16.6%; in experiment [6], 49.9%. Moreover, the growth in experiment [7] was 14.4%; in experiment [8] it was 38.1%; in [9], 43.4%.
For the compound `CC(=O)c1c(C)nc2ccccc2c1/C=C/c1ccc(F)cc1`, the growth was 81.7% in [1]; 77.2% in experiment [2]; 96.8% in experiment [3]; 92% in [4]; 91.5% in experiment [5]; 75.6% in experiment [6]. The growth was 69.2% in experiment [7], 83.8% in experiment [8], 89.4% in experiment [9] and 104% in [10].
On to `CC(=O)c1c(C)nc(SCC(=O)Nc2cccc(O)c2)n1-c1ccc(Cl)cc1`, for which the growth in experiment [1] was 94.3%; in experiment [2], 107%; in experiment [3] it was 91.2%; in experiment [4], 105%; in experiment [5] it was 94.5%; in [6] it was 100%. Moreover, the figures for the growth in experiment [7], in experiment [8] and in [9] were 83.9%, 96.2% and 102%, respectively.
As for `CCc1ccccc1-n1c(-c2ccc(OC)cc2)cc(-c2ccc(OC)cc2)c(C#N)c1=O`, the growth was 73.8% in experiment [1]; 95.9% in [2]; 82.2% in experiment [3]; 67.5% in experiment [4]; 85.5% in experiment [5]; 5.54% (active) in experiment [6]. Besides, the values for the growth in experiment [7], in experiment [8] and in experiment [9] were 73.8%, 100% and 33.7%, respectively.
In the case of `O=c1[nH]c(Cc2nc3ccccc3s2)nc2cc(Br)ccc12`, the growth was 86.1% in [1]; 76.8% in experiment [2]; 88.8% in experiment [3]; 37.6% in [4]; 53.3% in experiment [5]; 84.9% in experiment [6]. Besides, the growth is 58.7% in experiment [7], 61% in [8], 68% in experiment [9] and 88.3% in [10].
Turning to `CCOC(=O)c1c(NC(=O)c2ccc(Cl)cc2)sc2c(CN(C)C)c(O)ccc12`, the growth is 88% in [1]; 96.1% in [2]; 61.3% in experiment [3]; 84.6% in [4]; 71.3% in experiment [5]; 1.75% (active) in [6]. Besides, the growth in experiment [7] was 76.5%; in experiment [8], 69.6%; in [9], 69.8%.
Turning to `Cc1cc(N2CCCCC2)cc(C)c1-c1csc(NC(=O)c2ccncc2)n1`, the growth is 45.1% in [1]; 60.6% in [2]; 78.2% in [3]; 62.5% in experiment [4]; 66.9% in experiment [5]; 53.8% in experiment [6]. The growth in experiment [7] is 44.1%; in experiment [8], 49.1%; in [9], 77.5%.
Take `NC(N)=NCCCCCNc1noc(Cc2c[nH]c3cc(Br)ccc23)n1`: the growth was 64% in experiment [1]; 63.2% in [2]; 77.3% in experiment [3]; 58.3% in experiment [4]; 68% in experiment [5]; 16.2% in [6]. For the same compound, the growth in [7] was 47.8%; in experiment [8], 65.3%; in [9], 91.7%; in experiment [10], 64.7%.
For `O=C1C(=O)N(Cc2ccc(-c3ccccc3)cc2)c2ccc(OC(F)(F)F)cc21`, the growth in experiment [1] is 41.4%; in experiment [2], 73.6%; in [3], 102%; in experiment [4] it was 37.5%; in experiment [5], 83.3%; in experiment [6] it was 60.8%. The growth in experiment [7] is 31.1%; in [8], 92.9%; in experiment [9] it was 41.6%; in [10], 82.7%.
As to `COc1cc(OC)c(/C=C/C(=O)c2c(OC)cccc2OC)c(OC)c1`, the growth in experiment [1] was -22% (active); in [2], 47.3%; in experiment [3], 1.28% (active); in experiment [4], 40.1%; in [5], 9.67% (active); in [6], -1.46% (active). The growth in experiment [7] was -22.7% (active); in experiment [8] it was 6.84% (active); in [9] it was 16.5%; in experiment [10] it was -13.4% (active).
